# Test results reported in the supplement of paper PMC3334620.
# Whole data set: some 33,000 sequences, median “E-score (-0.5 to 0.5)” near -0.017, cut for the highest 2% near 0.3. The list comes from a sample in which the highest values are over-represented; it also holds similar and randomly drawn sequences.
# Target: T1, Sut1 (UniProt P53032)
# T1 sequence: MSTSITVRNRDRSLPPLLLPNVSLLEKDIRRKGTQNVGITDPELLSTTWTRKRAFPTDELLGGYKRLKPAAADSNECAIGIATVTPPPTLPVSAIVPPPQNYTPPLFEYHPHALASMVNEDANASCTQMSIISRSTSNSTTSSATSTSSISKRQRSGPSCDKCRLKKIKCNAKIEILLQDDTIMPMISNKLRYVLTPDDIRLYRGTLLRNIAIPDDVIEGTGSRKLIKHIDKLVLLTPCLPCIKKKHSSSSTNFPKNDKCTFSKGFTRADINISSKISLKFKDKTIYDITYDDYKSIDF
# Experiment: PBM E-score (8-mer binding enrichment) (E-score (-0.5 to 0.5)); higher = stronger / more preferred TF binding
# Conditions: protein concentration: 200 nM; construct: GST-full length
# Description: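 Universal 'all 10-mer' protein binding microarrays (Agilent AMADID 015681) probed with GST-tagged S. cerevisiae TFs (full-length or DBD) made by in vitro transcription/translation (PURExpress), about 100-200 nM. Bound TF was detected with fluorescent anti-GST. Each ungapped 8-mer (which stands for itself and its reverse complement) is scored by the PBM enrichment score (E-score), a modified Wilcoxon-Mann-Whitney statistic from -0.5 to +0.5, computed with the Universal PBM Analysis Suite. Scale: above 0.35 generally sequence-specific binding.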
row,Sequence,PBM E-score
1,AAACCCGA,0.198
2,AGTTAGCC,0.177
3,CTTATATA,0.334
4,CGCAGCTA,-0.0718
5,GAACGTGC,-0.234
6,CGGCGGTA,0.14
7,GTATATAA,0.277
8,AGGAGTGC,-0.143
9,AAATAAGT,0.109
10,GCCGGAGC,0.284
11,ATCCGAAA,0.272
12,CGGAAAGC,0.275
13,ACATCTGC,-0.193
14,ACATCGGT,-0.034
15,TCTGGTAA,-0.0251
16,CATTGAAA,0.249
17,CCCGTTAG,-0.0959
18,TCATCGAA,0.0449
19,ACTCCGTC,0.48
20,ACTCGTCG,-0.174
21,CAGCAAAG,-0.0349
22,TGGGAGAA,-0.07

row,Sequence,PBM E-score
1,AGGCAGGC,-0.208
2,ACTCCGGC,0.489
3,CCTCCGAA,0.121
4,CAACGGAA,0.25
5,GATTTCAA,0.147
6,AGTCTATG,-0.11
7,CTATTAAA,0.0826
8,TCCATAGA,0.00973
9,CCAACCCG,-0.172
10,GGCAGCAA,-0.129
11,CTTTTACC,0.149
12,TCCGACAA,0.337
13,AGGCCATG,-0.206
14,CACCCTAC,-0.161
15,GGGAGACC,-0.235
16,ATTTATCA,0.229
17,AAAACTCG,0.199
18,AGCCTAAC,-0.192
19,ATGGAGAA,0.108
20,CCAACTCC,0.387
21,CAAACTCC,0.356
22,GGACTTTA,0.347

row,Sequence,PBM E-score
1,GCCGTCCA,0.00979
2,ACGCCGCT,-0.0911
3,GCCCGGTA,-0.187
4,CTTACTTA,0.11
5,CCAAACAC,-0.00595
6,GAGACGAA,-0.0447
7,ACCAACAA,0.299
8,AGGGGGTA,-0.323
9,AACCCCTC,-0.198
10,AAAAATTA,0.228
11,CCTTCACC,-0.231
12,GCTCAAGA,-0.148
13,AGCCGGAC,0.342
14,ACACCGGA,0.343
15,ACGGAATC,0.252
16,AGTTTTTG,0.28
17,CTTTTATC,0.26
18,CTCACAGC,-0.051
19,CTTTCAAA,0.302
20,CTCCTCCA,-0.147
21,CATCCGGG,-0.0527
22,AAGCCGGA,0.331

row,Sequence,PBM E-score
1,ACCCTGGG,-0.279
2,CTCCGGCC,0.376
3,ACCGGACG,0.114
4,GAACCGGC,-0.0738
5,TCCGAACA,0.399
6,CTCGGACC,0.368
7,CCCGTTAA,-0.176
8,CTCATCCA,-0.124
9,ATGCCCCC,-0.387
10,ATCCCAGC,-0.107
11,GCCGTGTA,-0.196
12,ATCCTAAG,-0.175
13,CATCCGGA,0.292
14,GCGGAACA,-0.11
15,AGCTCGGC,-0.00249
16,GGATCGGA,0.277
17,AGTCCGGA,0.487
18,TACCCCGA,0.324
19,CTAAGTCC,0.114
20,ATCAATTA,0.31
21,CAGAGAAG,-0.0543
